# Article PMC7862700, “An all-to-all approach to the identification of sequence-specific readers for epigenetic DNA modifications on cytosine”
# Experiments:
# Assay in all cases: DAPPL (digital affinity profiling via proximity ligation, sequencing); 10 mM Tris-HCl pH 7.5, 50 mM NaCl, 1 mM DTT, 4% glycerol, room temperature, 30 min; GST-TFs on glutathione beads, 16-mer random dsDNA library, 0.1% formaldehyde crosslink after washing; high values mean tight binding
# FEV = target: T1, FEV (Homo sapiens, UniProt Q99581 1-238); conditions: protein: recombinant; tags: N-terminal GST; dsDNA, one strand shown
# T1 sequence: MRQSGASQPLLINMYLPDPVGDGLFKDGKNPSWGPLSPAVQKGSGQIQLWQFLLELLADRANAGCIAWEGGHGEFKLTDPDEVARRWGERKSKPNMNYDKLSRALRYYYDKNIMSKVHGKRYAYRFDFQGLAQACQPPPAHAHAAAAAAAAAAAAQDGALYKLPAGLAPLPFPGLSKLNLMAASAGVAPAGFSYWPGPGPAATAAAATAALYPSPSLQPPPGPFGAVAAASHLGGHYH
# Procedure, shortened: (§1)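 Binding signal is each hexamer's read frequency for a factor divided by its frequency in the tag-only sample. The factors were GST-fused human transcription factors from yeast, captured on glutathione beads, DNA-barcoded and pooled with that sample. Pools were incubated with 200 nmole of a random double-stranded 16-mer DNA library in Tris/NaCl/DTT/glycerol buffer at room temperature for 30 min, then washed, crosslinked with 0.1% formaldehyde, proximity-ligated with BsaI/T4 ligase (1 h, 37 °C), PCR-amplified and sequenced on an Illumina NextSeq500.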
# ETV5 = ETV5 (Homo sapiens, UniProt P41161 1-510); conditions: protein: recombinant; tags: N-terminal GST; dsDNA, one strand shown
# Procedure, shortened: as §1
# HSF1 = HSF1 (Homo sapiens, UniProt Q00613 1-529); conditions: protein: recombinant; tags: N-terminal GST; chain copies: 3; dsDNA, one strand shown
# Procedure, shortened: as §1
# SPIC = target: T2, SPIC (Homo sapiens, UniProt Q8N5J4 1-248); conditions: protein: recombinant; tags: N-terminal GST; dsDNA, one strand shown
# T2 sequence: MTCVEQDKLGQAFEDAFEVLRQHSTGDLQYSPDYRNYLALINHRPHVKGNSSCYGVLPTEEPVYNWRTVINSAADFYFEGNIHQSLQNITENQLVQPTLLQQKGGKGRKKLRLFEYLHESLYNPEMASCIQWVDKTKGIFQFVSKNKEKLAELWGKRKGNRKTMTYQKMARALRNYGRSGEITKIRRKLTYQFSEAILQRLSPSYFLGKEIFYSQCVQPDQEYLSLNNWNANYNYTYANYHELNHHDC
# Procedure, shortened: as §1
# ELF4 = ELF4 (Homo sapiens, UniProt Q99607 1-663); conditions: protein: recombinant; tags: N-terminal GST; dsDNA, one strand shown
# Procedure, shortened: as §1
# ELK4 = target: T3, ELK4 (Homo sapiens, UniProt P28324-2 1-405); conditions: protein: recombinant; tags: N-terminal GST; dsDNA, one strand shown
# T3 sequence: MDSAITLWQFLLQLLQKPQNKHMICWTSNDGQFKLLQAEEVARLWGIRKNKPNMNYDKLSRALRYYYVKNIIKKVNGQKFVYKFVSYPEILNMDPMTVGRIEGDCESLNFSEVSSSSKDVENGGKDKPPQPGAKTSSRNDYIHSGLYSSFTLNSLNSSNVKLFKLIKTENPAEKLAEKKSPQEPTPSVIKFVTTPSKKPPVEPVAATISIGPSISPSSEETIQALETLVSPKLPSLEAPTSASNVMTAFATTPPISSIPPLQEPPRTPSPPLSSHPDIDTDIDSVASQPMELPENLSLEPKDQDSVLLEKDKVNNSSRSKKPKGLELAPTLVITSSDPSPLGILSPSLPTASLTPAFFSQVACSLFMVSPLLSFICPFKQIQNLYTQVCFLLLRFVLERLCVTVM
# Procedure, shortened: as §1
# ETV2 = target: T4, ETV2 (Homo sapiens, UniProt O00321 1-342); conditions: protein: recombinant; tags: N-terminal GST; dsDNA, one strand shown
# T4 sequence: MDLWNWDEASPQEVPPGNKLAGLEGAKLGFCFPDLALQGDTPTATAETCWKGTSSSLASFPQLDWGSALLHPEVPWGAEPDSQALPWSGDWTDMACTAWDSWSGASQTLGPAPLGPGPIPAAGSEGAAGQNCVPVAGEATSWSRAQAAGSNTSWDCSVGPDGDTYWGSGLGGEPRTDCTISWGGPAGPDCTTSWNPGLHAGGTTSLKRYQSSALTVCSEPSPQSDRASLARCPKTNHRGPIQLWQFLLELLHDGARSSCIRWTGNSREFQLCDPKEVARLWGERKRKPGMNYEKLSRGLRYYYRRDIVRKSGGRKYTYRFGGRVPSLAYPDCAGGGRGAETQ
# Procedure, shortened: as §1
# ELF3 = target: T5, ELF3 (Homo sapiens, UniProt P78545 1-371); conditions: protein: recombinant; tags: N-terminal GST; dsDNA, one strand shown
# T5 sequence: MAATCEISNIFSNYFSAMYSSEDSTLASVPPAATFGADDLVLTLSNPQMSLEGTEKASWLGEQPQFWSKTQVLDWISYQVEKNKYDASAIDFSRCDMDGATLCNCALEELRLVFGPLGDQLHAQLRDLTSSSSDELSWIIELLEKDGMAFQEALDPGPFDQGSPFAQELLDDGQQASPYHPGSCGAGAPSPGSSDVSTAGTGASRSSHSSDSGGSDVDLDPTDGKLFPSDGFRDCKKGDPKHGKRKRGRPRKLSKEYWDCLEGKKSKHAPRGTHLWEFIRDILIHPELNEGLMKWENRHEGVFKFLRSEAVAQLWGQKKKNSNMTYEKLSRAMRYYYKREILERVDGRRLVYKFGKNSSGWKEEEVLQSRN
# Procedure, shortened: as §1
# CRX = CRX (Homo sapiens, UniProt O43186 1-299); conditions: protein: recombinant; tags: N-terminal GST; dsDNA, one strand shown
# Procedure, shortened: as §1
# ETV1 = ETV1 (Homo sapiens, UniProt P50549 1-477); conditions: protein: recombinant; tags: N-terminal GST; dsDNA, one strand shown
# Procedure, shortened: as §1
# ERF = target: T6, ERF (Homo sapiens, UniProt P50548 1-548); conditions: protein: recombinant; tags: N-terminal GST; dsDNA, one strand shown
# T6 sequence: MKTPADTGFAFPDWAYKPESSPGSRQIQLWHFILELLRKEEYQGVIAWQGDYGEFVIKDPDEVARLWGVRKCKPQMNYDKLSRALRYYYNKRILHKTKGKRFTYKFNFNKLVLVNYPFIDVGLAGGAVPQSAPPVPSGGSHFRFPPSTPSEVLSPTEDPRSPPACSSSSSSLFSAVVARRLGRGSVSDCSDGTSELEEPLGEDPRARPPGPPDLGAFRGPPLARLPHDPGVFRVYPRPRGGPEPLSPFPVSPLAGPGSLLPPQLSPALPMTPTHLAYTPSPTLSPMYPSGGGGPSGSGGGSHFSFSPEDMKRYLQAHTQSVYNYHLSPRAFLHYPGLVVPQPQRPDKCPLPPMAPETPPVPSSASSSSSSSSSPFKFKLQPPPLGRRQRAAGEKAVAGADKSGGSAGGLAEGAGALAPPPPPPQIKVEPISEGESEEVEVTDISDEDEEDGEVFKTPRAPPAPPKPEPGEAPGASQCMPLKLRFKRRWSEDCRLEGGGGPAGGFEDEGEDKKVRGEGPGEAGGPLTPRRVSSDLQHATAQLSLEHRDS
# Procedure, shortened: as §1
# ETV3L = target: T7, ETV3L (Homo sapiens, UniProt Q6ZN32 1-361); conditions: protein: recombinant; tags: N-terminal GST; dsDNA, one strand shown
# T7 sequence: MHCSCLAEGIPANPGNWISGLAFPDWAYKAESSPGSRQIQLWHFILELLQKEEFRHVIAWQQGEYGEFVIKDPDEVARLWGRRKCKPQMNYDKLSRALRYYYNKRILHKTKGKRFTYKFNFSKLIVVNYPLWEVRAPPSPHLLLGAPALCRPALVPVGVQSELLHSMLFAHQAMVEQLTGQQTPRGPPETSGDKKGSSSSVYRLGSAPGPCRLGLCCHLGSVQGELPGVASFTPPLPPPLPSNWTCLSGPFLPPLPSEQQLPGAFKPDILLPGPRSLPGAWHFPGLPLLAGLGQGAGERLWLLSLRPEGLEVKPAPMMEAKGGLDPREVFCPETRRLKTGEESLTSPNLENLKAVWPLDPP
# Procedure, shortened: as §1
# ETS2 = target: T8, ETS2 (Homo sapiens, UniProt P15036 1-469); conditions: protein: recombinant; tags: N-terminal GST; dsDNA, one strand shown
# T8 sequence: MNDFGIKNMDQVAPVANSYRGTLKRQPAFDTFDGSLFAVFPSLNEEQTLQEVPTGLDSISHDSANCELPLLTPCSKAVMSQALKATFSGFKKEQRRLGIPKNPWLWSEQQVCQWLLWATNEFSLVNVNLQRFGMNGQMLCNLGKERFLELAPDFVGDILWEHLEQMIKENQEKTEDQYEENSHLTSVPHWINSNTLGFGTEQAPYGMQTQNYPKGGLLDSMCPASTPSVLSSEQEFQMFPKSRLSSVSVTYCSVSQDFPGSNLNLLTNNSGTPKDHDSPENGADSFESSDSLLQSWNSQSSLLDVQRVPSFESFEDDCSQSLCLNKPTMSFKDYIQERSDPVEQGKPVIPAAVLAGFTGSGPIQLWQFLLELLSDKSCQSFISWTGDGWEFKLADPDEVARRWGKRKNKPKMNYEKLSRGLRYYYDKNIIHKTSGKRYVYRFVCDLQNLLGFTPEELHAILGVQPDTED
# Procedure, shortened: as §1
# SPDEF = target: T9, SPDEF (Homo sapiens, UniProt O95238 1-335); conditions: protein: recombinant; tags: N-terminal GST; dsDNA, one strand shown
# T9 sequence: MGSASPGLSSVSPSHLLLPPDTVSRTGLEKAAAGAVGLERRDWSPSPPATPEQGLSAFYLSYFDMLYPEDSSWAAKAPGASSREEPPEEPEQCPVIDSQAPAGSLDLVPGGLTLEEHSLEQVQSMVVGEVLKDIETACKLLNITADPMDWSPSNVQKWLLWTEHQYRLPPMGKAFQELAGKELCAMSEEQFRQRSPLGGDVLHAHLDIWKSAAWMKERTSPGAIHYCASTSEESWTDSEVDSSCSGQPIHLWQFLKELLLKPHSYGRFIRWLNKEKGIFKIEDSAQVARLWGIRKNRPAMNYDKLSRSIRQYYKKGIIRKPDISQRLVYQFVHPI
# Procedure, shortened: as §1
# ETV7 = target: T10, ETV7 (Homo sapiens, UniProt Q9Y603 1-341); conditions: protein: recombinant; tags: N-terminal GST; dsDNA, one strand shown
# T10 sequence: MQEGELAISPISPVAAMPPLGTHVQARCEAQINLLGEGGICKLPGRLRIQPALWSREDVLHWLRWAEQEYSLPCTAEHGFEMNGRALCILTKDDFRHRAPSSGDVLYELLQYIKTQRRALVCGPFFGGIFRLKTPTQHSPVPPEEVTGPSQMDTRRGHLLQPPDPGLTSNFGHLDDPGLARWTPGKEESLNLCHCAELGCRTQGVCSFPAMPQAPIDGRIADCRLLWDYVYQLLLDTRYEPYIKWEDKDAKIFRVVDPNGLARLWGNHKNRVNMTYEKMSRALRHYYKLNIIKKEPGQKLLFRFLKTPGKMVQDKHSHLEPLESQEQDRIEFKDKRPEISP
# Procedure, shortened: as §1
# ELF5 = target: T11, ELF5 (Homo sapiens, UniProt Q9UKW6-2 1-255); conditions: protein: recombinant; tags: N-terminal GST; dsDNA, one strand shown
# T11 sequence: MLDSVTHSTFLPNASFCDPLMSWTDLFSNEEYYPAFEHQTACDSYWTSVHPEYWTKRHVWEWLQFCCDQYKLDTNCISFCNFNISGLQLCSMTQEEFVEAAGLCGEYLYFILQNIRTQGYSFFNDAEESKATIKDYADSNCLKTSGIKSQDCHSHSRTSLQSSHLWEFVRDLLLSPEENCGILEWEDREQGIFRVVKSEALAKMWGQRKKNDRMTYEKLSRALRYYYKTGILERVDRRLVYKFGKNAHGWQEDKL
# Procedure, shortened: as §1
# ETV3 = target: T12, ETV3 (Homo sapiens, UniProt P41162-2 1-143); conditions: protein: recombinant; tags: N-terminal GST; dsDNA, one strand shown
# T12 sequence: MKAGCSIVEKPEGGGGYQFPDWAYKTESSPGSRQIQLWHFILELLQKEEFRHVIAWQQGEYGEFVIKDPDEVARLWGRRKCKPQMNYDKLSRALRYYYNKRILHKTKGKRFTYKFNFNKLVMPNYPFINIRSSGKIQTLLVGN
# Procedure, shortened: as §1
# ETV6 = ETV6 (Homo sapiens, UniProt P41212 1-452); conditions: protein: recombinant; tags: N-terminal GST; dsDNA, one strand shown
# Procedure, shortened: as §1
# CRX, sequence (O43186 whole entry): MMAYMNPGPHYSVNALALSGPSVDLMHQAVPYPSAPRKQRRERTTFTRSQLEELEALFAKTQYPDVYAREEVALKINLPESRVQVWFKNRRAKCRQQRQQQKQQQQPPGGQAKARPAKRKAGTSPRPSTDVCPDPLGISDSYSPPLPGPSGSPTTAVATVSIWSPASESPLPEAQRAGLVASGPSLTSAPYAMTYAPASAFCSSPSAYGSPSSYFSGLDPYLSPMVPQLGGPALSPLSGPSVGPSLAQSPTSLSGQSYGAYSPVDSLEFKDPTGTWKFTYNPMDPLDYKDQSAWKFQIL
# HSF1, sequence (Q00613 whole entry): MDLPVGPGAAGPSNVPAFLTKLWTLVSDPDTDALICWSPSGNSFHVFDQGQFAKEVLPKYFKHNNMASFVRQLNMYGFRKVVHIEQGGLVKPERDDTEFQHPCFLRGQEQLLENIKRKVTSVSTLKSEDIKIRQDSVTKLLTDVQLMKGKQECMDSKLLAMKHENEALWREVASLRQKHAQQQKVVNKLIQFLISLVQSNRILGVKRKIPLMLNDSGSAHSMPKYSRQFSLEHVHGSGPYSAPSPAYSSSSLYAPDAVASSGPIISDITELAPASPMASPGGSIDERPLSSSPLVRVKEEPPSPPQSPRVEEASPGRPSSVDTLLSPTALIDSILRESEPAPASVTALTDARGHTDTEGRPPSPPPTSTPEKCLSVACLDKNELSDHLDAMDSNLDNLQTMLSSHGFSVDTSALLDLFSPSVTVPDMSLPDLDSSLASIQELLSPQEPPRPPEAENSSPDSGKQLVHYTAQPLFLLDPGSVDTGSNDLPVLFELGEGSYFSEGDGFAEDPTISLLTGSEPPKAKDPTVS
# ETV6, sequence (P41212 whole entry): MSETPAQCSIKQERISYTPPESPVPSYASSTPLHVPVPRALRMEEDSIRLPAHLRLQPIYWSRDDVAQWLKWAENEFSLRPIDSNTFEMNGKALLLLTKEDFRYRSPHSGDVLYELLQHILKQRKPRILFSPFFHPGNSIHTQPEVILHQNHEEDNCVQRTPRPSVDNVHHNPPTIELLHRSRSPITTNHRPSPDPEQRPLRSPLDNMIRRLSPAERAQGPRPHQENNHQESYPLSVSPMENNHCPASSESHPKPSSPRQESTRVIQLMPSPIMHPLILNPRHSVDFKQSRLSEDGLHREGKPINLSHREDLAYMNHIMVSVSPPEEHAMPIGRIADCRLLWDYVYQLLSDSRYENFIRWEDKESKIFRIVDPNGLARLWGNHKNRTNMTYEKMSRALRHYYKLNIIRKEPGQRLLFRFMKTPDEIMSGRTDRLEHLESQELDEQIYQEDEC
# ELF4, sequence (Q99607 whole entry): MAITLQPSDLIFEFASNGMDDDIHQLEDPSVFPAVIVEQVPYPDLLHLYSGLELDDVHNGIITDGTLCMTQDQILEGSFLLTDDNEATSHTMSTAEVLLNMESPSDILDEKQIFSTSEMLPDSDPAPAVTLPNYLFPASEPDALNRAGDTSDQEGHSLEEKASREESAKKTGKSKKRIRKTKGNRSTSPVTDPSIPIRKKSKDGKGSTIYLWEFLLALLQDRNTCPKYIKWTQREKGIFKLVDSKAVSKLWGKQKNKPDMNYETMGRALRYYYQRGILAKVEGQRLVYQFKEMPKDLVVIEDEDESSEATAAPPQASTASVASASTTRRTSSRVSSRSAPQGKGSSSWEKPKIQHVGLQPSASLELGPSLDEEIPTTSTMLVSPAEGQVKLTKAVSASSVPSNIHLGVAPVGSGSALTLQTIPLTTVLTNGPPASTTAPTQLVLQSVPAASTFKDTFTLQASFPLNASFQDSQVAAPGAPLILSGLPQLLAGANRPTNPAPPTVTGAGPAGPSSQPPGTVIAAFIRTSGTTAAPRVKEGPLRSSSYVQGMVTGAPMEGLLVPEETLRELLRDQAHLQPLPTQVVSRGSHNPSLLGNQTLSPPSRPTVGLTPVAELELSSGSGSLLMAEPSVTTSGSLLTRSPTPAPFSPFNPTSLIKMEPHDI
# ETV1, sequence (P50549 whole entry): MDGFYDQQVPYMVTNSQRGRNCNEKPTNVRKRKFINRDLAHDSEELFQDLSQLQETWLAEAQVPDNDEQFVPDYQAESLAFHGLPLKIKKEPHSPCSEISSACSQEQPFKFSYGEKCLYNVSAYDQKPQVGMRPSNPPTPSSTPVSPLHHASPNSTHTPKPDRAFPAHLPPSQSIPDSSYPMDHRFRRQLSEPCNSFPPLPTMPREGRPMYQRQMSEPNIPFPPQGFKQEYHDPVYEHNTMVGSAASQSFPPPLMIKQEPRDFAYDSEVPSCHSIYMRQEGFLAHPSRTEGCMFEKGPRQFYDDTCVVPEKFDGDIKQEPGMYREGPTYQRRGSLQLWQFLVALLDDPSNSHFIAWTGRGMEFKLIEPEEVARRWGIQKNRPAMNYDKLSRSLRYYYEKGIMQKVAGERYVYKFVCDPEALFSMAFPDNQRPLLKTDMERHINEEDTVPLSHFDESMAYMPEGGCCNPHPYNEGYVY
# ETV5, sequence (P41161 whole entry): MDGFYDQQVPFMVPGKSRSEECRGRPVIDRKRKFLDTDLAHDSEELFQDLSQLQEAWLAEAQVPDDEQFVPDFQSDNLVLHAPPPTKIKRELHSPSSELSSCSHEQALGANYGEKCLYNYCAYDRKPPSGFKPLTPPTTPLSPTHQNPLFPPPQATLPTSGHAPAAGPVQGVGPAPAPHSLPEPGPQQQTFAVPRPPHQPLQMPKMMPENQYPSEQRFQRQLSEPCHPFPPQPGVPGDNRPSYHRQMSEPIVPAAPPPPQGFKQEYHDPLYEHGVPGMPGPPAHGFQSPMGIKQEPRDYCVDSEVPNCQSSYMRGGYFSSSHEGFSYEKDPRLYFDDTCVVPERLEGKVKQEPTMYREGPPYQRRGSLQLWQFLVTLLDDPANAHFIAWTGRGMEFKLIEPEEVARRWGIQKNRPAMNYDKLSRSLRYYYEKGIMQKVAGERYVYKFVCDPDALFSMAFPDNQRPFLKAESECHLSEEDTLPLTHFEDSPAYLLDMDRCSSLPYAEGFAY
sequence,measurement,setting,value
TTAAGC,binding signal,FEV,"1.18 fold enrichment (6-mer frequency, TF over GST control)"
same,binding signal,ETV5,"1.12 fold enrichment (6-mer frequency, TF over GST control)"
same,binding signal,HSF1,"2.25 fold enrichment (6-mer frequency, TF over GST control)"
same,binding signal,SPIC,"1.19 fold enrichment (6-mer frequency, TF over GST control)"
same,binding signal,ELF4,"1.22 fold enrichment (6-mer frequency, TF over GST control)"
same,binding signal,ELK4,"1.15 fold enrichment (6-mer frequency, TF over GST control)"
same,binding signal,ETV2,"1.03 fold enrichment (6-mer frequency, TF over GST control)"
same,binding signal,ELF3,"1.1 fold enrichment (6-mer frequency, TF over GST control)"
same,binding signal,CRX,"3.77 fold enrichment (6-mer frequency, TF over GST control)"
same,binding signal,ETV1,"1.11 fold enrichment (6-mer frequency, TF over GST control)"
same,binding signal,ERF,"1.21 fold enrichment (6-mer frequency, TF over GST control)"
same,binding signal,ETV3L,"1.22 fold enrichment (6-mer frequency, TF over GST control)"
same,binding signal,ETS2,"1.13 fold enrichment (6-mer frequency, TF over GST control)"
same,binding signal,SPDEF,"1.04 fold enrichment (6-mer frequency, TF over GST control)"
same,binding signal,ETV7,"1.13 fold enrichment (6-mer frequency, TF over GST control)"
same,binding signal,ELF5,"1.14 fold enrichment (6-mer frequency, TF over GST control)"
same,binding signal,ETV3,"1.22 fold enrichment (6-mer frequency, TF over GST control)"
same,binding signal,ETV6,"1.06 fold enrichment (6-mer frequency, TF over GST control)"
